Laboratory results: the supplement of paper PMC6555819

What was measured:
Assay in all cases: PBM binding z-score (relative to random genomic background probes); higher = stronger binding; sequences stand for … in GC…GCGATTGACAGCGTAGAATGAAGG
[1] = test system: RARb homodimer (NR concentration 270 nM)
In short: (§1)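 On custom Agilent 4×180K arrays, double-stranded probes with 34-nt variable regions carried direct-repeat seeds, single-nucleotide variants, half-site ablations or random human genomic background. Ligand-free nuclear receptor dimers were applied for 1 h, and binding was read with antibodies against each partner (one per run). Binding z-scores come from regression-normalized fluorescence, with the random background probes as reference.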

[2] = test system: RARg:RXRa (NR concentration 270 nM, RXRa partner concentration 90 nM)
In short: as §1

[3] = test system: RARg homodimer (NR concentration 270 nM)
In short: as §1

[4] = test system: RXRa DBDmut IVT, anti-RXR (DBD mutation: RXRa K156A/R161A, NR concentration 90 nM)
In short: as §1

[5] = test system: RXRa homodimer (NR concentration 180 nM)
In short: as §1

[6] = test system: THRa:RXRa (NR concentration 90 nM, RXRa partner concentration 90 nM)
In short: as §1

[7] = test system: THRa homodimer (NR concentration 90 nM)
In short: as §1

[8] = test system: VDR:RXRa (NR concentration 270 nM, RXRa partner concentration 90 nM)
In short: as §1

[9] = test system: VDR homodimer (NR concentration 270 nM)
In short: as §1

Sequence	PBM binding z-score [1]	PBM binding z-score [2]	PBM binding z-score [3]	PBM binding z-score [4]	PBM binding z-score [5]	PBM binding z-score [6]	PBM binding z-score [7]	PBM binding z-score [8]	PBM binding z-score [9]
CCGACTGGGGCAAGGTTACCACAACGCACAGCCA	1.53	1.13	1.45	-0.491	1.12	1.31	0.612	0.188	-0.211
ACAGACATGTGAGTGAAGGTAACTCAGCTGGACG	-0.584	0.0591	0.117	-0.191	0.317	-0.00314	-0.488	-0.252	-0.512
AGAATTAGGTTATACGTAGATCAGGGAAGAAAGT	0.51	0.538	0.552	0.428	0.592	0.759	0.539	0.22	0.454
CCAGACACGTGAAAGGTAACTCAGTCTGGTACGC	-0.128	-0.098	0.0725	0.166	0.263	0.166	-0.268	-0.114	-0.17
ATCGAAACGTCGAGGTGAGTATAGAGAAAGGGAA	-0.0564	0.238	0.317	-0.787	0.266	1.03	-0.0731	-0.325	-0.175
CCTAGCAGGCTAGGGTCACTCAAGCATTTCGCTT	2.67	3.35	2.35	0.61	3.65	3.64	1.81	2.72	1.07
CGAGCGAGGGCATGAGTTGATAGCAAATGCCGAT	0.657	1.14	1.22	2.15	1.19	0.963	-0.509	1.3	1.46
ATCTCTGGGTAAGACTCAGTTCAGTGAAGAACGC	0.372	0.252	0.292	0.0786	-0.0436	0.589	0.517	0.528	1.27
TCATATAGGTAAAGGTGAACGTCGAACGATATGA	1.73	1.71	1.52	0.894	2.17	1.5	-0.0395	0.748	-0.239
CCTACTGGGCCATTCAGAGGCCATTGATCATATG	0.918	0.62	0.424	-0.152	-0.147	0.255	-0.212	-0.232	-0.0106
TCTAGCAGGCCAGAGGGTTACTCAAGAGGTACGG	-0.00314	0.101	0.0155	-0.179	0.47	-0.0959	-1.11	-0.176	-0.658
CAAACTAGGTCAAGAGATCAAAGTCCGCTTCCCG	3.07	4.48	4.39	1.59	3.3	2.63	0.798	1.59	0.64
CCAGACAGGTGAGAAGGTAACACAGCCTCGATTA	1.03	0.858	0.833	0.148	0.73	0.62	0.195	0.086	0.124
CGGACTGGGGCAAGGTTACCATAACGCACAGCCA	1.45	1.34	1.4	-0.765	1.28	1.48	0.546	0.267	0.0512
CCAGACAGGTGAAAGGTAAGTCAGTCTGGTACGC	0.843	1.2	0.478	0.066	1.68	0.828	0.0448	0.522	0.0335
ACAGACAGGTGAGTGAAGGTGACTCAGCTGGACG	0.821	0.36	0.791	-0.543	0.523	2	-0.223	-0.119	-0.311
GCGACTGGGGCAAAACAGGTTACCATAAGGTTGG	1.31	0.535	0.627	-0.186	0.658	2.3	0.0603	0.212	-0.526
TGATTGAGGTTATAAGATCAGGGAACGTTGCAAA	0.293	1.55	1.13	0.404	2.06	1.68	0.31	1.01	0.65
GCTAGCAGGCCATTTGGGTCACTCGATGACGGGC	1.9	0.925	1.25	0.253	0.666	1.66	0.48	0.762	0.416
ATATGTAGGTTAAGGATCATTCAGGTTGGTTCGC	0.849	0.99	0.991	0.797	1.42	1.42	0.728	1.45	1.16
CCGACTGGGGCAAGGTTACCTTAACGCACAGCCA	1.27	0.881	1.11	-0.49	1.1	2.07	1.66	-0.0796	-0.391
CATACAGGGTCAGCTAGGCCAGAGTTGGGACGGC	3.24	4.28	4.57	1.31	4.06	3.02	0.732	3.74	1.33
TTACCAAGGTAAAGGTCGTTGATCCCTCTGTAGA	2.13	1.95	1.08	0.533	2.7	2.48	0.667	2.34	1.55
CCTCGGAGGACAGAAGTTCAGAGCTGTCCGCTTT	1.88	1.28	1.36	0.706	-0.0645	0.325	-0.73	0.197	0.521
CCTACTGGGCCAAAAAGATCATTGATGCCGATAA	-0.443	-0.189	0.104	-0.443	-0.145	-0.348	-0.71	-0.303	-0.266
ACTAGCAGGCCAAGTTTGGTTCACTCAAACAAAG	0.338	0.163	0.218	0.0733	-0.193	0.405	-0.294	0.34	0.338

Sequence	PBM binding z-score [1]	PBM binding z-score [2]	PBM binding z-score [3]	PBM binding z-score [4]	PBM binding z-score [5]	PBM binding z-score [6]	PBM binding z-score [7]	PBM binding z-score [8]	PBM binding z-score [9]
AGAATGAGGTTGTACGTAGATCAGGGAAGAAAGT	0.561	0.15	0.156	0.679	0.32	0.638	0.288	0.177	0.389
CAGACTGGGGCATAAGGTTACCATAAGCCAGCCC	1.78	1.9	1.41	0.105	1.6	2	1.04	0.497	-0.0112
TAGCCTAGATCAGATCGGGCCAGTATACGCTATA	-1.29	-0.519	-0.508	-1.09	-0.577	0.52	-1.58	-0.89	-1.04
TCTATTAGTTGATTACGGCAACCGAAACAGCGGA	-0.0417	0.252	0.426	1.38	0.521	0.122	0.312	0.738	0.575
CCAGACAGGTGAAATGTAACTCAGTCTGGTACGC	-0.215	0.487	0.478	0.261	0.624	0.0453	-0.307	0.0659	-0.0884
TAGCCTAGGTCATGGCCCAGTATACCACGCGAAC	3.06	4.47	4.41	0.508	3.73	3.38	1.49	2.25	0.698
CAAACTAGCTCACAGAGGTCAAAGTCCGTGCGTA	4.34	5.3	4.81	1.5	6.31	3.53	1.27	5.02	3.71
GCTTGTAGATCAAGGTTAAGATAGACTAAGCTAA	0.293	0.611	0.411	0.0981	1.04	1.21	-0.344	0.0807	-0.108
ATCTCTAGGTAAAGATAGTTCAGTAAATGCAAAT	1.08	0.439	0.876	0.336	0.446	0.803	0.595	1.22	0.651
TGAATGAGGTTAAAGATTAGGGAACGTGGCGTCG	0.481	1.91	1.29	1.09	2.89	2.37	0.417	1.44	0.533
TGAATGAGGTTATATGATCAGGGAACGTTGCAAA	0.492	1.64	0.971	1.26	2.06	1.98	0.364	1.33	0.855
CCTTACTGGTCACTGACAGGTTATAGCATTTGGA	1.55	1.76	1.32	0.856	0.874	0.492	0.796	0.592	0.63
TCGAGTAGGTTAGGGGCGTTCAGAATGGCGTCGA	0.347	-0.19	-0.416	0.366	0.0753	0.432	-0.0731	0.157	0.527
ACTAGTTGGTCATCTGAGGTCACACACAATTCGG	4.29	4.22	4.23	1.93	4.26	5.17	5.44	5.04	4.23
CGAACTAGGTCACTGACAGGACAGTGAATAGTAA	3.15	4.78	4.99	1.48	2.88	2.81	0.889	1.77	0.448
CTTTACGGGTCACTGACAGGTTATAGCATTTGGA	3.58	6.21	5.08	2.54	5.93	3.18	0.855	3.94	1.15
TCGAGTAGGTTACCAATGGGGTATTCAGCTTTCT	0.128	0.0634	0.354	0.563	0.443	0.253	-0.473	0.0284	-0.39
ATATGTAGATTACATCCGGGTCATTCAGGCTATG	2.23	1.66	1.21	1.02	2.2	3.14	2.27	3.34	2.43
GCGACTGGGGCAAAGCAGATTACCATAAGGTTGG	-0.011	0.122	0.273	-0.0663	0.0208	-0.00555	-0.248	-0.591	-0.153
CCTACTGGGCCAAAAAGCTCATTGATGCCGATAA	-0.842	-0.596	-0.419	-0.369	-0.638	-0.815	-0.619	-0.648	-0.487
CCGACCGGGGCAAGGTTACCATAACGCACAGCCA	1.54	1.65	1.73	-0.596	1.39	1.64	0.837	0.334	0.12
CGTCCAAGGTCAAAAGTCAGTGAAGAGATGACGG	3.25	5.69	5.8	3.57	6.1	3.41	1.3	3.74	1.86
GCGACTGGGGCAAAGTAGGTTACCATAAGGTTGG	1.42	0.662	0.576	-0.138	0.504	2.09	0.208	-0.0639	0.042
ATCTCTAGGTAAAAGTTCAGTGAATCCCGAGGAT	2.42	1.68	2.06	0.516	1.54	1.24	0.375	1.31	1.7
TCTATTAGTTGACGGGCAACCGACGAGTCCGTTT	-0.1	0.0549	-0.0135	1.46	0.417	-0.223	-0.348	0.671	0.718
